From PubChem BioAssay (NCI)
This is part of a sample that, as a whole, favours compounds with a hit. Of some 83,000 tested, about 20% had one in any assay.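 Testing used 96-well plates and a 48-hour single-concentration exposure. Example: -40 means 40% of the starting cells died.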 Unmarked numbers belong to inactive results. The source made the active and inactive calls. The calls were made as follows: active = growth percent below 10; inactive = the rest.

What was measured:
Assay in all cases: NCI-60 one-dose screen, 48 h (100 = growth as untreated, 0 = no growth, -100 = all killed)
Conditions in all cases: 10 µM unless noted
T-47D breast = system: T-47D breast
MDA-MB-435 melanoma = system: MDA-MB-435 melanoma
SW-620 colon = system: SW-620 colon
MCF7 breast = system: MCF7 breast
HCC-2998 colon = system: HCC-2998 colon
KM12 colon = system: KM12 colon
HCT-116 colon = system: HCT-116 colon

Compound `CCOC(=O)C1CN(Cc2ccccc2)C(=O)C1=O` (configuration not stated) has a growth (T-47D breast) of 104%, a growth (MDA-MB-435 melanoma) of 98.6% and a growth (SW-620 colon) of 95%. For the same compound, the growth (MCF7 breast) was 100%, the growth (HCC-2998 colon) was 118% and the growth (KM12 colon) was 108%.

Compound `CSc1nc(N)nc2c1ncn2C` has a growth (T-47D breast) of 90.3%, a growth (MDA-MB-435 melanoma) of 102% and a growth (SW-620 colon) of 101%. The growth (MCF7 breast) was 96.7%, the growth (HCC-2998 colon) was 99.8% and the growth (KM12 colon) was 95.6%.

For `CCOC(=O)c1cnc2c(OC)ccc(OC)c2c1Cl`, the growth (T-47D breast) was 116%, the growth (SW-620 colon) was 107% and the growth (MCF7 breast) was 108%. It also gave a growth (HCT-116 colon) of 108%, a growth (HCC-2998 colon) of 117% and a growth (KM12 colon) of 101%.

`CCC(N)(C(=O)O)c1ccc(F)cc1` (configuration not stated) was tested, and the growth (T-47D breast) was 111%, the growth (MDA-MB-435 melanoma) was 105% and the growth (SW-620 colon) was 110%. It also gave a growth (MCF7 breast) of 93.5%, a growth (HCT-116 colon) of 91.3% and a growth (HCC-2998 colon) of 95.4%. It also gave a growth (KM12 colon) of 105%.

`CNC(=O)NN` showed a growth (T-47D breast) of 92.3%, a growth (MDA-MB-435 melanoma) of 102% and a growth (SW-620 colon) of 93.7%. It also gave a growth (MCF7 breast) of 98.1%, a growth (HCT-116 colon) of 93.6% and a growth (HCC-2998 colon) of 101%. It also gave a growth (KM12 colon) of 101%.

With `O=C(C[n+]1cccc(Br)c1)c1ccc2c(c1)CCCC2` the growth (T-47D breast) was 91.6%, the growth (MDA-MB-435 melanoma) was 100% and the growth (SW-620 colon) was 103%. The growth (MCF7 breast) was 90.4%, the growth (HCT-116 colon) was 88.2% and the growth (HCC-2998 colon) was 103%. It also gave a growth (KM12 colon) of 108%.

With `CC(=O)Nc1ccc([I+]c2ccc([N+](=O)[O-])cc2)cc1` the growth (T-47D breast) was 68.1%, the growth (SW-620 colon) was 95.1% and the growth (MCF7 breast) was 94.8%. For the same compound, the growth (HCT-116 colon) was 81%, the growth (HCC-2998 colon) was 106% and the growth (KM12 colon) was 104%.

Work on `Oc1ccccc1/C=N/c1ccccn1` yielded a growth (T-47D breast) of 95.9%, a growth (MDA-MB-435 melanoma) of 122% and a growth (SW-620 colon) of 107%. For the same compound, the growth (MCF7 breast) was 97.7%, the growth (HCT-116 colon) was 103% and the growth (HCC-2998 colon) was -94.1% (active). For the same compound, the growth (KM12 colon) was 113%.

For `CCNc1cc(S(=O)(=O)O)ccc1C`, the growth (T-47D breast) was 90%, the growth (MDA-MB-435 melanoma) was 107% and the growth (SW-620 colon) was 104%. For the same compound, the growth (MCF7 breast) was 98.6%, the growth (HCT-116 colon) was 98.3% and the growth (HCC-2998 colon) was 103%. The growth (KM12 colon) was 107%.

`COc1ccc(-c2c(C#N)cnc(N)c2-c2nc3cc(C)c(C)cc3[nH]2)cc1` was tested, and the growth (T-47D breast) was 71.7%, the growth (MDA-MB-435 melanoma) was -5.12% (active) and the growth (SW-620 colon) was 38.4%. For the same compound, the growth (MCF7 breast) was 50.9%, the growth (HCT-116 colon) was 20.7% and the growth (HCC-2998 colon) was 1.45% (active). The growth (KM12 colon) was 17.2%.

In the case of `COc1ccc(/C(=C/c2cc(OC)c(OC)c(OC)c2)[N+](=O)[O-])cc1`, the growth (T-47D breast) is reported as 6.27% (active), the growth (MDA-MB-435 melanoma) is reported as 7.21% (active) and the growth (SW-620 colon) is reported as -31% (active). For the same compound, the growth (MCF7 breast) was 1.7% (active), the growth (HCT-116 colon) was 11.8% and the growth (HCC-2998 colon) was 91.5%. It also gave a growth (KM12 colon) of 15.5%.

Work on `CC(=O)N[C@@H](CNC(=O)c1cc(NC(=O)c2cc(NC(=O)c3cc(NC(=O)c4nccn4C)cn3C)cn2C)cn1C)CC(=O)Nc1cn(C)c(C(=O)Nc2cc(C(=O)Nc3cc(C(=O)Nc4cc(C(=O)NCCCN(C)CCCNC(=O)c5cccc(C(=O)O)c5)n(C)c4)n(C)c3)n(C)c2)n1` yielded a growth (T-47D breast) of 41.5%, a growth (MDA-MB-435 melanoma) of 95.5% and a growth (SW-620 colon) of 90.9%. The growth (MCF7 breast) was 77.8%, the growth (HCT-116 colon) was 43.9% and the growth (HCC-2998 colon) was 106%. The growth (KM12 colon) was 42.6%.

Work on `Cc1cccc[n+]1CCC[n+]1ccccc1C` yielded a growth (T-47D breast) of 85.6%, a growth (MDA-MB-435 melanoma) of 102% and a growth (SW-620 colon) of 107%. For the same compound, the growth (MCF7 breast) was 96.5%, the growth (HCT-116 colon) was 86.1% and the growth (KM12 colon) was 100%.

`Cc1ccc2c(c1)Nc1ccc(C)cc1C2(C)C` showed a growth (T-47D breast) of 80.6%, a growth (MDA-MB-435 melanoma) of 98.3% and a growth (SW-620 colon) of 103%. The growth (MCF7 breast) was 86.9%, the growth (HCT-116 colon) was 89.3% and the growth (HCC-2998 colon) was 104%. The growth (KM12 colon) was 110%.

For `Oc1ccc(O)c(-[n+]2ccccc2)c1`, the growth (T-47D breast) was 110%, the growth (MDA-MB-435 melanoma) was 109% and the growth (SW-620 colon) was 96.9%. The growth (MCF7 breast) was 102%, the growth (HCT-116 colon) was 93.3% and the growth (HCC-2998 colon) was 102%. It also gave a growth (KM12 colon) of 107%.

`CCOC(=O)C1CSC(C)(C(=O)OCC)N1` (configuration not stated) was tested, and the growth (T-47D breast) was 99.8%, the growth (SW-620 colon) was 104% and the growth (MCF7 breast) was 93.4%. For the same compound, the growth (HCT-116 colon) was 96.6%, the growth (HCC-2998 colon) was 101% and the growth (KM12 colon) was 107%.

Compound `c1nc(SC2=NCCN2)c2[nH]cnc2n1` has a growth (T-47D breast) of 21.8%, a growth (MDA-MB-435 melanoma) of 24% and a growth (SW-620 colon) of 58.5%. It also gave a growth (MCF7 breast) of 14%, a growth (HCT-116 colon) of 37% and a growth (HCC-2998 colon) of 32.8%. For the same compound, the growth (KM12 colon) was 47.2%.

`COc1ccccc1P(c1ccccc1OC)c1ccccc1OC` gave a growth (T-47D breast) of 87.6%, a growth (MDA-MB-435 melanoma) of 115% and a growth (SW-620 colon) of 103%. For the same compound, the growth (MCF7 breast) was 95.9%, the growth (HCT-116 colon) was 94.2% and the growth (HCC-2998 colon) was -97.4% (active). For the same compound, the growth (KM12 colon) was 86.4%.

With `O=C(O)c1ccccc1C(=O)c1ccc(I)cc1` the growth (T-47D breast) was 83.1%, the growth (MDA-MB-435 melanoma) was 107% and the growth (SW-620 colon) was 97.4%. It also gave a growth (MCF7 breast) of 92.1%, a growth (HCT-116 colon) of 99.9% and a growth (HCC-2998 colon) of 102%. For the same compound, the growth (KM12 colon) was 106%.
